The source of these data is PubChem BioAssay AID1508600 (Functional Genomics Laboratory (NCATS/FGL), 2020).

In all, about 53,000 sequences went through this assay and about 3,700 (7%) were called active. The entries come from a sample that favours actives as a whole. A number with no mark means an inactive call.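 The calls were made as follows: active = gene knockdowns whose robust z-score for IL-1 alpha signal is at least 2 or at most -2, so actives lie on both sides; inactive = the rest.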

The experiment can be described thus: Components of the Cytosolic LPS Sensing Pathway: Gene Identification via Genome-wide siRNA Screen.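 Also: robust z of the log signal after scaling to non-targeting control siRNA wells of the plate.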 The settings on record: RAW264.7 macrophages, IL-1a HTRF, actives lie on both sides, screened at 100 nM (by protocol), cells primed 5 h with Pam3CSK4 first. An outline of the steps:
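Mouse macrophage line RAW264.7 is transfected with siRNA (100 nM final), grown 48h, primed with TLR ligand Pam3CSK4 5 h and given intracellular LipidA 24 h. IL-1a in supernatant is read by HTRF and viability by luminescence.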
In general terms: In TR-FRET formats the signal depends on donor and acceptor labels being close together.
With GGCUGGAAUCACUGAUAUUTT against Hddc3, the z-score is 0.527.
For the sequence “GGAAGAGCAUGAGUCGUUUTT against Scarb2”, the z-score is -0.122.
Regarding GCUUCUGAUUAACCUCCAGTT against Olfr1390, the z-score is -1.49.
As to GGAGUUUUGUGAACUAUGATT against Slc36a3, the z-score is -2.73 (active).
On to GCCAGUCAUCUUUGUAGUCTT against Olfr411, for which the z-score is -0.777.
As for GGACAAUGAAGGAAUUGAUTT against Mdm4, the z-score is -0.579.
For GGGUUCAAGAGAUGGGAAUTT against Efna5, the z-score is 0.453.
Consider GGAAAGUGUGUGUUAUAUUTT against Zfp358, for which the z-score is 1.98.
Next, GGAAAAGACAUCAGAUGAATT against Mrpl1: 0.233.
Consider GCUGAAAUCCAGGAUAGAGTT against Zw10, for which the z-score is -2.03 (active).
With GGCAUAGUUGCUGUUCUCUTT against Slc9a9, the z-score is -0.871.
Take CCUCCAGUUCAGAAUUCUATT against Surf4: the z-score was 0.634.
Regarding CCUCUGCGCAAUUUAGAGATT against Npb, the z-score is 1.1.
On to GGAUCCAAGGUGAAAAUAUTT against Fam131a, for which the z-score was -2.25 (active).
As to GCGACGGAAGUCUUUAUUATT against Nostrin, the z-score is -0.163.
Next, AGUUCCAGGCGCAGAAACCTT against D8Ertd738e: 1.46; GCAUUGUGCUGAUGUGCGGTT against Ap1ar: 3.01 (active); GUGGAUACGUGGGAAAGUCTT against Nmnat1: 0.0316.
With GCCCUGUUUACACCUCUGATT against Sec23a, the z-score was -1.38.
Regarding CGGUAUAUAGAUCACUUCUTT against Olfr56, the z-score is 0.276.
Consider GGCCCUUACAGAGUCUGGATT against B930095G15Rik, for which the z-score is 0.833.
Next, GGAAGUGGAGGAAAAGAAGTT against Pdcd7: -2.52 (active); CCAUUGUCACUCCUAGUGUTT against Olfr1361: 1.03; GCAUCAUUAAGUGCUACCGTT against Pcdhac2: -0.263.
Take CCUAGGUCAUAUUUCUCCATT against Bgn: the z-score was 0.224.
Consider GGAAUGUCGAAUUGAUUGUTT against Klrb1b, for which the z-score was 0.524.
On to GGAAGAAUCUGUUACUUUUTT against Rad1, for which the z-score is -0.693.
On to GGCUUUAAGAUCACACAAATT against Snrpa, for which the z-score is 2.09 (active).
Next, GCAUAUGGACUUUCUGUCATT against Iws1: -0.157; CCAAGUCUACCUCUAUUUUTT against Pbsn: 1.77; “GGCGAUUUCAACUGAAAAUTT against Jakmip1”: 0.548.
Consider UUAGCCACUCAUUGUUCCATT against Olfr1303, for which the z-score was -0.133.
Next, GGCUUUUAGCUACCUUGUGTT against AW209491: -0.704.
As for CGGUAUCACGGUUAUCCUUTT against Olfr215, the z-score is 0.932.
Take CGCUACGACUAGAGUUUGCTT against Rbpms: the z-score was 2.36 (active).
Next, CCAACGCGAACGAGAACUATT against C1qb: -0.0813.
Regarding GCAAAUGAAUCAUGGGUGGTT against Rnf141, the z-score was 0.116.
Next, GCACAAAUAAAGAUAAGAGTT against Uox: -0.178; CCCACCGAGACACCAUCUUTT against Syne4: -1.78.
For the sequence GGCUUAAGCAGACGUGUCATT against Lhx8, the z-score is -2.14 (active).
Turning to GGGCAGAUGUAAUUCUUGUTT against Ctsm, the z-score was 1.91.
In the case of CCCAAAAACGUGACAUCUUTT against Inppl1, the z-score is 0.901.
In the case of CCACUUGUAGACUUGAUUUTT against Jag1, the z-score is 0.618.
For the sequence GGUUUUGGUAUCUCCAUGGTT against Olfr2, the z-score is -0.48.
As for GGAAGACACACAGUACAUGTT against Rfx2, the z-score was 2.92 (active).
Turning to GGAUACUUUAUGGUAUUUCTT against 9130023H24Rik, the z-score was 1.45.
Regarding GGAAUUUUCUACAUGUGUGTT against Lim2, the z-score was -2.12 (active).
GGACUUCUUCACCAUCUGGTT against Lcat: the z-score was -1.3.
As to GCUCUAGAAAGUUACAGAUTT against Crtam, the z-score was 0.317.
Next, GGAGUUGAUUGAGGUAAAGTT against Mettl3: -1.83.
CGGAGUUGAGCCAGAAAAATT against Fbxo31: the z-score was -0.777.
For GGUGAAGCAGUUUGACUUCTT against Rbm18, the z-score is 0.0154.
In the case of CCAUUCUCUUUACCUCAAUTT against Rdh12, the z-score was -0.161.
Next, GGGUGACAUGGUGACCAUCTT against Matk: 3.54 (active).
In the case of GGCACCGCUAUUCAGAAUUTT against Fgf23, the z-score was 0.755.
Next, GGUAGAACUUAUUGUGGACTT against Ly6f: -0.692.
GCAUUUCACCGUCAUGAACTT against Ttll12: the z-score is -2.55 (active).
Next, CGAUUACUACAUAAUUGCCTT against Efnb3: 1.63.
For GGAUGCCCUUGUCACAAAGTT against Fbl, the z-score was 0.154.
On to GGCUUUAGAGAAAGAAGUATT against Med4, for which the z-score is 1.
With GGCAGGCAACCAAUCAAAUTT against Npepps, the z-score was 1.29.
GGACAUUCUCUACCGAAUATT against Acsm1: the z-score was 2.04 (active).
As for GCGAUGAGACAGAUGUCGATT against Tcof1, the z-score is -0.0757.
Consider GGCCAGAGAAGAUUACUUUTT against Ajuba, for which the z-score was 1.03.
For “GCUUUAAGUACUUUAACGCTT against Ncr1”, the z-score was 1.04.
In the case of “GCACAUCUUGGACCGUUUCTT against Lhx3”, the z-score was 0.851.
Next, GGACUGAUAGAGGACUUCCTT against Bloc1s6: -0.56; GGCGAAAAGACCAGUUAUGTT against Man2c1: 2.31 (active); CCAUCUUGGGUUCUGGUCATT against Zc3h4: -0.204.
For the sequence CCGGUCAAAAUUGAAAAGGTT against Bves, the z-score was 0.666.
Take GGAAUGGGAUAGAUUUGUUTT against Ung: the z-score is 2.51 (active).
For the sequence GGAACUGUCCGAUCUUAGATT against Prrg4, the z-score was -1.88.
As to GGAAAAAGAGGCCUCAAAGTT against Nek5, the z-score is 1.46.
Next, GGGACUUGAUCUCCUGAGUTT against Krtap4-2: -0.223.
With GGUGGACAAGGCAAUACAGTT against Mmp20, the z-score was 4.46 (active).
Next, GGCCCUCACAAUGAAUAUGTT against Efs: -0.115; GCCUCAGUUUGAAAUUGUUTT against Tbrg1: -0.695.
Turning to GCACUAAGUCCCAUGUGUCTT against Trim11, the z-score is -1.01.
As to GGUCUUUGCUACCAACCUGTT against Fignl1, the z-score is -2.15 (active).
Next, GGGAAACGUGAAUUAGUAATT against 1110051M20Rik: -1.23; GGCUGAGGUUCGAGUGUAUTT against Rps6ka4: 3.51 (active); GCCUGCUAUUUAAUUCAUATT against Fam168a: -0.671.
In the case of GGCAUACCGUAAAAGUGGCTT against Olfr73, the z-score is -1.95.
In the case of GUACAAGCCACUGGAUCUGTT against Smad6, the z-score was 5.56 (active).
Next, GCAUUUAGGUCUGAUAAAGTT against Gpr61: 0.00391; GGUGAAAGGAGUCAGUCUATT against Agtrap: -0.013.
On to GGUUCAGAAGUUUGGGAGATT against Mrpl48, for which the z-score is 0.615.
In the case of GCUGAGAGACUUGUGAAAUTT against Ndufb11, the z-score is 1.06.
As for GGCUGAAGCGCAAGAGGAATT against Wdr46, the z-score was 2.68 (active).
For the sequence GGACAAAGCUAUUGGGAUUTT against Olfr402, the z-score was 1.45.
With GCUUUGAUUUAUGAGGUCATT against Ttc30a1, the z-score was 0.251.
Consider GCCAGAAUCUGUUGUGAACTT against Gfpt1, for which the z-score was 0.0747.
Next, GGCCAUCUAAAAAUAGUAATT against Ccdc171: 0.707; UGAUAUUUGGUGUAUUCAGTT against Olfr972: -2.06 (active); GGAGGAAGCUGAACUCUGGTT against Ehmt2: -0.655.
For the sequence CCUGGACACGAUUUCAGAGTT against Rbm6, the z-score is 1.18.
Consider GGAGCCUCUAGGAAACAAATT against Slc28a3, for which the z-score was 0.309.
GGACUGAUGGAUCCUUCCATT against Krtcap3: the z-score was -2.12 (active).
Take GCCAGACACUUAAUCCCGUTT against Unc13d: the z-score is 0.147.
As to GCCUUAAUGAGGGUUAUGCTT against Fbp1, the z-score was -1.11.
As for GGCUCAACGGGAUUACUUUTT against Pgd, the z-score is -0.578.
For the sequence GGUCAACCUCAAAGUCUUUTT against Il17a, the z-score was 0.581.
As to GGUGACUACUACAGGAAACTT against Hps1, the z-score is 2.3 (active).
As to GGGUUUAAUCAUGAUAGAATT against Tet2, the z-score was -0.583.
Next, GGGCAAGAACUACAUCUGCTT against Wdr18: -0.288; GGCAAUCUACUCAUUGUUGTT against Olfr1239: -0.719.
As for GCACUCGAAUUUCUUUACUTT against Slc23a2, the z-score is 2.22 (active).
